Compound activity deposited in PubChem by Columbia University Molecular Screening Center.
Many of the other results were omitted from the sample, so hits are more common in it than they were.
VCAM1 TNFa pot: TNF alpha stimulated VCAM1 expression potentiation; HUVEC TNFa-stimulated VCAM-1 immunofluorescence, high-content imaging; scaled per plate to unstimulated/TNFa-only wells; activation, % at 2 µM; actives 0.19% (n = 93,000); AID 808;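 active = activation above the screen mean plus 3 SD, with well images confirming the hit on visual review, cut at about 28% in these data, passing the limit was not always enough; inconclusive = activation above that limit but images do not confirm it; inactive = activation not above that limit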;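 also: signal is the number of cytoplasmic VCAM-1 stained grains per positive cell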
VCAM1 pot conf: potentiators of TNFa-induced VCAM1 expression, confirmation, imaging, HUVEC, triplicate retest; shares compounds with VCAM1 TNFa pot; HUVEC TNFa-stimulated VCAM-1 immunofluorescence imaging; activation, % at 2 µM; 230 tested, under 10 active; AID 1034;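 active = activation above 30% in triplicate retests at 2 µM, then confirmed by visual review of the well images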
Large screens that a line does not name were inactive (follow-up assays come after a bar, where shown).

O=C(CN1C(=O)C2CC=CCC2C1=O)NCC1COc2ccccc2O1 (stereo unspecified)	none
c1ccc(-c2cc(N3CCCCCC3)n[nH]2)cc1	none
Cc1cc(C(=O)CSc2nnc(Cc3ccccc3)o2)c(C)n1Cc1ccc2c(c1)OCO2	VCAM1 TNFa pot 54 | VCAM1 pot conf inactive
CC(=O)Nc1cccc(NC(=O)c2cc3ccccc3o2)c1	none
Cc1ccc(C(C)C)c(OC(=O)/C=C/c2ccccc2)c1	none
O=S(=O)(N1CCCCCC1)N1CCN(S(=O)(=O)N2CCCCC2)CC1	none
Cc1ccc(NC(=O)COC(=O)c2ccn(C)n2)cc1	VCAM1 TNFa pot inconclusive | VCAM1 pot conf inactive
Cn1c(NCc2c[nH]c3ccccc23)nc2ccccc21	none
CC(NCc1ccc2c(c1)OCO2)C(=O)NC1CCCc2ccccc21 (stereo unspecified)	none
COCCCNc1nc2ccccc2nc1NS(=O)(=O)c1cccs1	none
Cc1ccc(Cc2nnc3n(-c4ccccc4)nc(C(=O)c4ccccc4)n3c2=O)cc1	none
O=C(NCC1COc2ccccc2O1)C1CCN(S(=O)(=O)c2cccc3nsnc23)CC1 (stereo unspecified)	none
Cc1ccc(N2CC(C(=O)NCCc3ccc(S(N)(=O)=O)cc3)CC2=O)cc1 (stereo unspecified)	none
COc1ccc(CSc2nnnn2C)cc1F	none
O=S(=O)(c1ccc2c(c1)nc(COc1ccc(Cl)cc1)n2CC1CCCO1)N1CCOCC1 (stereo unspecified)	none
Fc1cccc(-c2nn[nH]n2)c1	VCAM1 TNFa pot 31 | VCAM1 pot conf inactive
Cc1cc(C)n(-c2ccc(C(=O)OCC(=O)Nc3ccc(Cl)c(S(=O)(=O)N(C)C)c3)cc2)n1	none
CCOc1ccccc1C1CC(c2ccc(F)cc2)Nc2nc(N)nn21 (stereo unspecified)	none
O=C(NCc1ccco1)c1cc2c(s1)CCCCC2	none
O=C(COc1ccc(Br)cc1)N1CCN(c2ccccc2)CC1	none
COCCCNC(=O)c1cn(C)c(=O)c2cc(OC)c(OC)cc12	none
CC(=O)Nc1ccc(S(=O)(=O)NC(CC(=O)NC2CCCCC2C)C(C)C)cc1 (stereo unspecified)	VCAM1 TNFa pot 31 | VCAM1 pot conf inactive
CCOC(=O)c1cc(=O)n(Cc2ccccc2C)c2ccccc12	none
O=C1CC(N2CCN(Cc3ccc4c(c3)OCO4)CC2)C(=O)N1c1ccccc1 (stereo unspecified)	none
CCOC(=O)C1=C(O)/C(=C/c2ccc(C)o2)SC1=NC(=O)c1ccccc1C	none
COc1ccc(CN2CCCCC2C(=O)Nc2ccc(OC)c(OCC(C)C)c2)cc1OC (stereo unspecified)	none
CC(C(=O)Nc1ccccc1Sc1ccccc1)N(c1ccccc1)S(C)(=O)=O (stereo unspecified)	none
O=C(Nc1ccc(Br)cc1)c1cccn1-c1ncc(C(F)(F)F)cc1Cl	none
O=C(Nc1ccc(-c2nc3ccccc3o2)cc1)c1ccc2c(c1)OCO2	VCAM1 TNFa pot inconclusive | VCAM1 pot conf inactive
Cn1nc(C(=O)NCC2CCCO2)c2ccccc2c1=O (stereo unspecified)	none
O=C(Nc1ccccc1)N(CCN1CCOCC1)Cc1ccccc1F	none
C=CCNc1sc(C(=O)C2CC2)c(N)c1C#N	VCAM1 TNFa pot 30 | VCAM1 pot conf inactive
O=C(Nc1ccc2nsnc2c1)c1ccc2c(c1)OCO2	none
CC(=O)Nc1ccccc1OCc1nnc(-c2cccs2)o1	none
O=C(CSc1nnc(-c2cccs2)n1-c1ccccc1)N1CCc2ccccc21	none
CCCNC(=O)CCC(NS(=O)(=O)c1ccc(C)cc1)C(=O)NCCC (stereo unspecified)	VCAM1 TNFa pot 73 | VCAM1 pot conf inactive
COC(=O)C(C)Oc1ccc2c3c(c(=O)oc2c1)CCCCC3 (stereo unspecified)	none
Cc1cc2n(n1)SC(Nc1ccc(F)c(Cl)c1)N2 (stereo unspecified)	none
CCn1cc([N+](=O)[O-])c(C(=O)N2N=C3/C(=C/c4cccs4)CCCC3C2c2cccs2)n1 (stereo unspecified)	none
O=C(NC(=S)N(Cc1ccccc1)Cc1ccccc1)c1ccccc1F	none
CCOC(=O)c1cc2c(nc1N)CC(C)(CC)OC2 (stereo unspecified)	none
COc1ccc(C)cc1NS(=O)(=O)c1ccc(NS(=O)(=O)c2ccc(NC(C)=O)cc2)cc1	none
O=CN(Cc1ccco1)C1(C(=O)NC2CCCCC2)CCCCC1	VCAM1 TNFa pot 37 | VCAM1 pot conf inactive
Cc1ccc(-c2nc(C#N)c(NCCN3CCCCC3)o2)cc1	VCAM1 TNFa pot 44 | VCAM1 pot conf inactive
CCCSc1nnc(-c2cnn(-c3ccccc3)c2-n2cccc2)n1C	VCAM1 TNFa pot 36 | VCAM1 pot conf inactive
CC1=C(C(=O)OCc2ccccc2)C(c2ccoc2)C(C#N)=C(N)O1 (stereo unspecified)	none
CCCn1nnc(NC(=O)COc2ccc(C3CCCCC3)cc2)n1	VCAM1 TNFa pot 68 | VCAM1 pot conf inactive
COc1ccc(S(=O)(=O)NCC2CCC(C(=O)N3CCC4(CC3)OCCO4)CC2)cc1 (stereo unspecified)	VCAM1 TNFa pot inconclusive | VCAM1 pot conf inactive
CCOC(=O)c1c(N)sc(-c2ccccc2)c1C	VCAM1 TNFa pot 45.3 | VCAM1 pot conf inactive
c1ccc2cc(OCc3nc4ccccc4[nH]3)ccc2c1	VCAM1 TNFa pot 66 | VCAM1 pot conf inactive
CCOC(=O)c1ccccc1NC(=O)CSc1nnc(COc2ccccc2C)n1C	none
Cc1ccc(Cl)cc1NC(=O)CC(O)(C(F)(F)F)C(F)(F)F	none
CCCn1cnc2c(=O)oc3ccccc3c21	none
Cn1c(=O)c2c(-c3ccncc3)c3c(nc2n(C)c1=O)-c1ccccc1C3=O	none
COc1cccc2[nH]c3c(N4CC(C)CC(C)C4)ncnc3c12 (stereo unspecified)	none
O=C(C1CCN(S(=O)(=O)N2CCOCC2)CC1)N1CCOCC1	none
Cc1cccc(Oc2coc3cc(OC(=O)c4cc5ccccc5oc4=O)ccc3c2=O)c1	none
CN1CCCCc2c1[nH]c1ccccc1c2=O	none
Cc1cc(C)c(C(N)=O)c(Nc2cccc3ccccc23)n1	none
O=C(Nc1ccc(-c2cc3ccccc3oc2=O)c(Cl)c1)c1cccnc1	none
Cn1c(-c2ccccc2O)cc2ccccc21	none
CCOC(=O)c1[nH]c2ccc(OC)cc2c1C	none
O=C(CN1C(=O)c2ccccc2C1=O)Nc1ccc(-c2nc3ccccc3o2)cc1	none
O=C(NNC(=O)c1cc(-c2ccc(Cl)cc2Cl)nc2ccccc12)Nc1ccccc1	none
CCN(CC)CC(C(=O)N(CC)CC)P(=O)(c1ccccc1)c1ccccc1 (stereo unspecified)	none
CCCNS(=O)(=O)c1ccc(NC(=O)c2ccccn2)cc1	none
CCCCS(=O)(=O)/C=C\C=C/S(=O)(=O)CCCC	none
O=C(COc1ccccc1)Nc1ccc(OC(F)(F)C(F)F)c(NC(=O)COc2ccccc2)c1	none
CC1C(=O)CC(c2ccccc2)NC1c1ccccc1 (stereo unspecified)	none
CCOC(=O)c1cc(-c2ccc(OC)cc2F)nc2c1c(C)nn2CCC#N	VCAM1 TNFa pot 34 | VCAM1 pot conf inactive
CSC1=C(C#N)C(c2ccc(C)s2)CC(=O)N1 (stereo unspecified)	none
Cc1nc(-c2ccccc2)cc(N2CCCC2)n1	VCAM1 TNFa pot 61 | VCAM1 pot conf inactive
O=C(COc1ccccc1)n1nc(-c2ccc(Cl)cc2)nc1NCc1ccco1	none
COc1cc(C2CC(=O)C=C(O)C2)cc(OC)c1OC (stereo unspecified)	none
O=S(=O)(NCc1ccccc1)c1ccc(S(=O)(=O)N(Cc2ccccn2)C2CCCC2)cc1	VCAM1 TNFa pot inconclusive | VCAM1 pot conf inactive
O=C(NC(C(=O)c1ccccc1)n1ccc(=O)[nH]c1=O)c1ccccc1 (stereo unspecified)	none
CCC(=O)NC(c1ccc([N+](=O)[O-])cc1)c1c(O)ccc2ccccc12 (stereo unspecified)	none
CCS(=O)(=O)N1CCN(C(=O)c2ccc(-c3ccccc3)cc2)CC1	none
COc1ccc(C(=O)NC(C)c2nnc(SCC(=O)Nc3nc4ccccc4s3)n2C)cc1 (stereo unspecified)	none
